# PubChem BioAssay AID463117 (University of Pittsburgh Molecular Library Screening Center, 2010)
# Some of the results follow. Activity calls are given as the source filed them.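 Rule for the calls: active = mean protection from necroptosis of at least 50% over duplicate tests; inactive = mean protection below 50%.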
# Assay: inhibitors of zVAD-triggered necroptosis in L929, confirmation, L929 cells, duplicate runs (AID 463117);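 note: 0% = cells with zVAD alone and 100% = vehicle cells without zVAD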
# Details: L929 zVAD-induced necroptosis rescue, ATP luminescence, 24 h; at 10 µM; stronger effect = higher value
row,SMILES,activation (protection from necroptosis)
1,O=C(CSc1ccc([N+](=O)[O-])cn1)Nc1ccc(N2CCOCC2)c(Cl)c1,3.3% (inactive)
2,Cc1[nH]c(=O)c(C(=O)/C=C/c2ccccc2)c2c1CCCC2,1.29% (inactive)
3,Cn1ccc(NC(=O)Nc2ccc(Cl)cc2)n1,28.3% (inactive)
4,Cc1cc(NC(=O)c2cnn3cccnc23)n(-c2ccccc2)n1,21.5% (inactive)
5,Cc1ccccc1NC(=O)CSC1=NCCN1,7.19% (inactive)
6,Cc1cc(-n2cnc(-c3cn(C)nc3C)n2)no1,27.6% (inactive)
7,COc1ccc(Nc2ncc(F)c(N3CCOCC3)n2)cc1,1.91% (inactive)
8,Cc1ccc(NC(=O)COc2ccc(-n3ccnc3)cc2)cc1Cl,62.3% (active)
9,COc1ccc(N=Cc2c(O)[nH]c3ccccc23)cc1OC,76% (active)
10,CCn1c(SCCC(C)C)nnc1-c1c[nH]c2ccccc12,2.15% (inactive)
11,CCOc1ccc(C(=O)Nc2nccs2)cc1[N+](=O)[O-],1.6% (inactive)
12,Cc1csc(NC(=O)NC2(C(F)(F)F)Oc3ccccc3O2)n1,1.61% (inactive)
13,Oc1ccc(-c2onc3ccc(Cl)cc23)cc1,11.4% (inactive)
14,Cc1cccc(NC(=O)Nc2ccc3c(c2)OCO3)n1,-0.556% (inactive)
15,CCn1c(SCC(=O)Nc2nc3ccc(OC)cc3s2)nnc1-c1ccoc1C,1.15% (inactive)
16,CC1CCCC(C)N1CCCNC(=O)c1cc2c(=O)n(C)c3ccccc3c2n1C (stereo not drawn),37.3% (inactive)
17,COc1ccc(-c2csc(Nc3ccc(O)cc3)n2)cc1,30.2% (inactive)
18,CC(=O)c1ccc(S(=O)(=O)N2CCN(C(=O)/C=C/c3ccc4ccccc4n3)CC2)cc1,2.81% (inactive)
